Source: PubChem BioAssay (NCI)
About 79,000 compounds went through this panel and 15% of them were active in at least one assay; those are over-represented in the sample as a whole. A number with no mark means an inactive call. Active and inactive are the calls of the source. Rule as the data show it: active = growth inhibition above about 70%; inactive = the rest.

Assays:
[1] = NCI Yeast Anticancer Drug Screen. Data for the rad50 strain (AID 155);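 also: 0% = growth of vehicle-only cultures of the same strain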; details: S. cerevisiae rad50 strain growth inhibition, hits give high values
Method in brief: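 Compounds were tested on a yeast strain with an engineered DNA damage repair alteration; the reported value is growth inhibition normalised to vehicle treatment.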

[2] = NCI Yeast Anticancer Drug Screen. Data for the mec2-1 strain (AID 157); details: S. cerevisiae mec2-1 strain, hits give high values
Method in brief: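 Growth inhibition is read against vehicle-treated controls after compound exposure of the mec2-1 yeast strain, which is defective in DNA damage repair or cell cycle control.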

[3] = NCI Yeast Anticancer Drug Screen. Data for the sgs1 mgt1 strain (AID 161);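 also: 0% = growth of cultures given vehicle only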; details: S. cerevisiae sgs1 mgt1 strain, hits give high values
Method in brief: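 Percent growth inhibition was derived by comparing compound-exposed mutant yeast with vehicle-exposed cultures. The strain carries alterations in DNA damage repair.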

[4] = NCI Yeast Anticancer Drug Screen. Data for the cln2 rad14 strain (AID 165);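 also: 0% = growth equal to vehicle treated cultures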; details: S. cerevisiae cln2 rad14 strain, hits give high values
Method in brief: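 Growth inhibition, relative to vehicle-treated controls, is the read-out. The test organism is a yeast strain with defined genetic alterations, cln2 rad14.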

[5] = NCI Yeast Anticancer Drug Screen. Data for the bub3 strain (AID 167); details: S. cerevisiae bub3 mutant strain, hits give high values
Method in brief: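 Growth of a checkpoint-deficient yeast mutant is measured after compound exposure. Values represent inhibition relative to vehicle.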

[6] = NCI Yeast Anticancer Drug Screen. Data for the mlh1 rad18 strain (AID 175); details: S. cerevisiae mlh1 rad18 strain growth inhibition, hits give high values
Method in brief: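 Cells of a genetically altered yeast strain, deficient in DNA damage repair, were treated with compound. Their growth was then compared with that of vehicle-treated cultures to give inhibition.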

[7] = at 5.0 µM (retest, dose inferred, filed as 0.5)
[8] = at 50.0 µM (retest, dose inferred, filed as 5.0)

| Compound | growth inhibition [1, 7] | growth inhibition [1, 8] | growth inhibition ([1]; at 50.0 µM) | growth inhibition [2, 7] | growth inhibition [2, 8] | growth inhibition ([2]; at 50.0 µM) | growth inhibition [3, 7] | growth inhibition [3, 8] | growth inhibition ([3]; at 50.0 µM) | growth inhibition [4, 7] | growth inhibition [4, 8] | growth inhibition ([4]; at 50.0 µM) | growth inhibition [5, 7] | growth inhibition [5, 8] | growth inhibition ([5]; at 50.0 µM) | growth inhibition [6, 7] | growth inhibition [6, 8] | growth inhibition ([6]; at 50.0 µM) |
| --- | --- | --- | --- | --- | --- | --- | --- | --- | --- | --- | --- | --- | --- | --- | --- | --- | --- | --- |
| NC(=O)c1cccn1Cc1ccccc1SSc1ccccc1Cn1cccc1C(N)=O | 32% | 98% (active) | 89.5% (active) | 31% | 99% (active) | 95.7% (active) | 47% | 99% (active) | 94.2% (active) | 16% | 98% (active) | 90.9% (active) | 24% | 99% (active) | 92.8% (active) | 21% | 98% (active) | 94.4% (active) |
| COc1ccc(OC(C)=O)c2c1CCC=CC2=O | 14% | 93% (active) | 41.9% | 24% | 96% (active) | 41.9% | 18% | 93% (active) | 61.3% | 14% | 80% (active) | 57% | 22% | 92% (active) | 65.3% | 14% | 95% (active) | 74% (active) |
| COc1ccccc1/C=C1\SC(=S)N(/C=C2\C(=O)Oc3ccccc3C2=O)C1=O | 1% | 12% | 30.9% | -3% | 27% | 18.6% | 8% | 12% | 54.2% | -8% | 17% | 58.9% | 20% | 38% | 32.2% | -16% | 14% | 53.7% |
| O=C(c1cccnc1)N(C1CCCCC1)C1CCCCC1 | 3% | 4% | 2.25% | -2% | 8% | -6.85% | 2% | 6% | 3.4% | 1% | 9% | 11.8% | 1% | 12% | 0.35% | -10% | 6% | -2.25% |
| CCN(CC)CCOc1ccc(NC(=S)Nc2ccc(OCC(C)C)cc2)cc1 | 2% | 54% | 66.1% | 29% | 65% | 34.1% | 42% | 76% (active) | 81.8% (active) | 10% | 53% | 83.9% (active) | 4% | 47% | 76% (active) | 46% | 74% (active) | 80.9% (active) |
| COc1ccc(CN2CCCN(Cc3ccc(OC)cc3)C2Cc2cc(Cl)ccc2OC)cc1 | -3% | 58% | 82.4% (active) | -3% | 61% | 48.8% | -44% | 63% | 80.7% (active) | -6% | 19% | 33.4% | -5% | 56% | 56.5% | 18% | 85% (active) | 77.8% (active) |
| CCOP(=O)(OCC)/C(C#N)=C/c1coc2cc(C)cc(C)c2c1=O | 19% | 99% (active) | 86.7% (active) | -7% | 100% (active) | 91.9% (active) | -10% | 99% (active) | 78% (active) | 0% | 99% (active) | 59% | -9% | 98% (active) | 87.2% (active) | 26% | 99% (active) | 82.2% (active) |
| CC(=O)c1c(-c2ccc(Cl)cc2)c(-c2ccc(Cl)cc2)nn(CCO)c1=O | 12% | 86% (active) | 97.8% (active) | 4% | 76% (active) | 97.9% (active) | 2% | 89% (active) | 98.2% (active) | 3% | 78% (active) | 89.3% (active) | 4% | 78% (active) | 92.1% (active) | 4% | 80% (active) | 97.8% (active) |
| C/C=C/C=C/C(=O)Nc1ccc([N+](=O)[O-])cc1 | 0% | 53% | 39.8% | -5% | 39% | -0.4% | -1% | 74% (active) | 87% (active) | -9% | 16% | 10.7% | 0% | 63% | 36.4% | 0% | 32% | 32.4% |
| CCN(CC)CCNc1c(OC)cc(C)c2sc3ccccc3c(=O)c12 | 8% | 75% (active) | 81.2% (active) | 6% | -1% | 39.5% | 0% | 66% | 82.8% (active) | 1% | 39% | 33.1% | 1% | 33% | 57% | 4% | 86% (active) | 94% (active) |
| CC1=C2CCC3C(CCC4(C)C(C(C)CCCC(C)C)CCC34)C2(C)CCC1=O (configuration not stated) | -11% | -2% | 41% | 1% | -2% | 4.25% | 4% | -1% | 16.4% | 6% | 3% | 18.4% | 1% | 5% | 4.1% | 17% | 9% | 10.9% |
| O=C1OC2(c3ccccc31)c1cc(I)c(O)c(I)c1Oc1c2cc(I)c(O)c1I | 32% | 99% (active) | 98.5% (active) | 61% | 99% (active) | 99.3% (active) | 21% | 56% | 99.6% (active) | 15% | 98% (active) | 98.8% (active) | 15% | 99% (active) | 99.2% (active) | 62% | 99% (active) | 98.7% (active) |
| CC(C)C1=CC2=CCC3C(C)(C(=O)O)CCCC3(C)C2CC1 (configuration not stated) (tested in a mixture with another compound) | -8% | 80% (active) | 75.5% (active) | -16% | 96% (active) | 75.7% (active) | -13% | 88% (active) | 75.5% (active) | -17% | 85% (active) | 88.5% (active) | -14% | 88% (active) | 89.5% (active) | -3% | 92% (active) | 88.8% (active) |
| CCSc1nc2ccc(N3C(=O)C=CC3=O)cc2s1 | 88% (active) | 100% (active) | 99.7% (active) | 93% (active) | 100% (active) | 99.6% (active) | 96% (active) | 100% (active) | 99.5% (active) | 34% | 99% (active) | 99.3% (active) | 93% (active) | 99% (active) | 99.6% (active) | 98% (active) | 99% (active) | 99.3% (active) |
| Cc1ccc(/C=C2\CCCC(CN3CCCCC3)C2=O)cc1 (configuration not stated) | 23% | 99% (active) | 75% (active) | 34% | 99% (active) | 83% (active) | 30% | 99% (active) | 87.8% (active) | 45% | 98% (active) | 73.3% (active) | 37% | 99% (active) | 89.3% (active) | 32% | 99% (active) | 90% (active) |
| O=C(CNc1cccc([N+](=O)[O-])c1)Nn1c(-c2ccccc2)nc2ccccc2c1=O | 2% | 30% | 55.5% | -3% | 17% | 18.4% | 3% | 21% | 62.7% | 12% | 35% | 38.6% | -18% | 9% | 54.6% | 7% | 41% | 76.7% (active) |
| Nc1ncnc2c1ncn2CC(O)CN(CCO)CCO (configuration not stated) (tested in a mixture with another compound) | -24% | -1% | -5% | -10% | -7% | -3.15% | -11% | -3% | -12.1% | -12% | 4% | 18.8% | 7% | 15% | 2% | -15% | -17% | 22.2% |
| N#Cc1ncc(Cl)cc1[N+](=O)[O-] | 93% (active) | 98% (active) | 99.5% (active) | 80% (active) | 99% (active) | 99.7% (active) | 93% (active) | 99% (active) | 99.5% (active) | 59% | 98% (active) | 99.2% (active) | 70% (active) | 98% (active) | 99.6% (active) | 75% (active) | 98% (active) | 99.5% (active) |
| CC(=O)CC(C)=NCCN=C(C)CC(C)=O.[Pd] | -6% | 61% | 76% (active) | -1% | 78% (active) | 67.2% | 0% | 96% (active) | 94.3% (active) | -5% | 41% | 53% | -1% | 60% | 76.2% (active) | -9% | 74% (active) | 83.7% (active) |
